Each structure is given as a SMILES string. The campaign covered roughly 370,000 compounds. About 6,800 (1.8%) were called active. The sample holds actives, similar compounds and a random draw of the others, so the mix is not that of the screen. Unmarked numbers belong to inactive results.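 Rule for the calls: active = activation above a cutoff set at the mean of all screened compounds plus 3 SD (cut at about 10% in these data); inactive = the rest.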

In PubChem BioAssay AID687014 (The Scripps Research Institute Molecular Screening Center, 2013) one finds activation data, which are given here for 86 compounds.

In the assay the test system is Nuclear hormone receptor DAF-12 (Heterodera glycines), GAL4 fusion. The experiment in a line: hgDAF-12 GAL4 fusion reporter activation – cell-based, luminescence, HEK293, UAS-luciferase, primary screen (AID 687014).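 Note: 0% = DMSO wells and 100% = sodium butyrate wells.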 As to conditions: HEK293 GAL4-hgDAF12 UAS-luciferase reporter, agonist luminescence; at 6.8 µM; stronger effect = higher value; normalized to butyrate control.
Turning to `CCCc1ccc(OCc2ccc(C(=O)N/N=C/c3cccc([N+](=O)[O-])c3)o2)c(OC)c1`, the activation was 0.57%.

Regarding `O=C(O)c1ccccc1CSc1nc2ccccc2s1`, the activation is 10.6% (active).

In the case of `CCN1CCC(=NNC(=O)c2ccc(C)c([N+](=O)[O-])c2)CC1`, the activation is -0.03%.

In the case of `Cc1sc(NC(=O)c2ccc3ncsc3c2)c(C(N)=O)c1C`, the activation was 8.75%.

On to `O=C(O)c1n[nH]nc1-c1ccccc1`, for which the activation was -0.69%.

Regarding `O=C(O)c1ccc(N/N=C/c2cn(-c3ccccc3)nc2-c2cccs2)cc1`, the activation was 16.3% (active).

For `CSCCNC(=O)c1ccc2nc(Cc3ccccc3F)oc2c1`, the activation was 10.5% (active).

Consider `COc1cccc(N2CCN(CC(=O)N(C)Cc3ccc(F)cc3)CC2)c1`, for which the activation was 2.78%.

For the compound `CCC(=O)Nc1sc(C(=O)Nc2ccccc2)c(C)c1C(=O)OC`, the activation is 13.4% (active).

On to `O=C(CCSc1ccccc1)N1CCN(c2ccccc2F)CC1`, for which the activation is 14.2% (active).

For `COc1ccc(S(=O)(=O)N2CCCC2CNC(=O)C(=O)NC2CC2)cc1` (stereo unspecified), the activation was 0.71%.

As to `CC1CCN(C(=O)c2ccc3c(=O)n4c(nc3c2)CCCCC4)CC1`, the activation was 1.69%.

For `COC(=O)C1=C(C)N(Cc2ccccc2C(F)(F)F)C(=NCc2ccc(C(F)(F)F)cc2)NC1c1ccc(F)cc1` (stereo unspecified), the activation was 0.87%.

`Cc1ccc(NC(=O)c2oc3ccccc3c2C)c([N+](=O)[O-])c1`: the activation was 0.32%.

On to `O=C(Nc1ccccc1)c1ccc2c(c1)OCCCO2`, for which the activation is 15.1% (active).

Turning to `COc1ccc(NC(=O)N(C)C[C@@H]2OCCCC[C@@H](C)Oc3ccc(NC(=O)NC4CCCCC4)cc3C(=O)N([C@H](C)CO)C[C@@H]2C)cc1`, the activation was 2.86%.

On to `O=C(Nc1ccccc1Cl)/C(Cl)=C(\Cl)S(=O)c1ccccc1` (stereo unspecified), for which the activation is -20.1%.

With `O=S1(=O)c2ccc(Br)cc2-n2nncc2CN1Cc1cccc(Cl)c1`, the activation was 6.32%.

Take `CN1CCCCC(NC(=O)C(C)(C)C)C1=O` (stereo unspecified): the activation is -0.75%.

`O=C(NCCCn1ccnc1)c1cc(Br)c(Br)s1`: the activation was 1.27%.

Regarding `CC(C)C(C#CC1CC1)N(Cc1ccc2c(c1)OCO2)C(N)=NC(=O)/C=C/c1cccc(C(F)(F)F)c1` (stereo unspecified), the activation is 0.47%.

For `CCc1ccc(NC(=O)Cn2nnc(C(=O)NCc3ccc4c(c3)OCO4)c2N)cc1`, the activation was -0.22%.

Consider `O=C(c1ccncc1)N1CC[C@H]2[C@H](CCCN2Cc2ccc(F)cc2)C1`, for which the activation was 5.55%.

As for `Cc1ccnc(NC(=O)C2CCN(S(=O)(=O)c3c(C)c(C)cc(C)c3C)CC2)c1`, the activation is 14.9% (active).

In the case of `COc1cc(/C=C(\C#N)c2nc3c(s2)CC(C)CC3)ccc1O` (stereo unspecified), the activation is 13.1% (active).

Consider `Cc1ccc(NC(=O)c2ccc(Cl)nc2)cc1S(=O)(=O)N1CCOCC1`, for which the activation is 3.09%.

With `O=c1cc(-c2ccccc2)[nH]c2cc(F)ccc12`, the activation is -0.32%.

As to `C/C(CC(=O)NC(C)(C)C)=N\NC(=O)c1ccco1`, the activation was 12.8% (active).

Regarding `Cc1ccc(OCCOc2cccc(/C=N/NC(N)=O)c2)cc1`, the activation is 5.18%.

For `COCCNC(=S)N(C)[C@H]1C[C@H]2c3[nH]c4ccccc4c3CCN2C[C@H]1[C@H](C)O`, the activation was 0.91%.

For `O=C(CN1C(=O)C2C3C=CC(C3)C2C1=O)Nc1nc(-c2ccccn2)cs1` (stereo unspecified), the activation is 0.17%.

Turning to `CCOC(=O)[C@]12CCCC=C1N(Cc1ccc(OC)cc1)C(=O)[C@@H]2CC(=O)N1CCOCC1`, the activation is 0.99%.

Turning to `FC(F)(F)c1cccc(NC(=S)OC2CCC23CCC(c2ccccc2)CC3)c1` (stereo unspecified), the activation was 2.72%.

For the compound `Clc1ccc(-n2c(SC/C=C/c3ccccc3)nnc2-c2ccco2)cc1`, the activation was -0.13%.

With `CC(NS(=O)(=O)c1ccc(Cl)cc1)C(=O)Nc1ccc2c(c1)OCCO2` (stereo unspecified), the activation is 1.96%.

Consider `COc1ccc(Sc2ccc(NC(=O)c3cccc(Cl)c3)cc2C#N)cc1`, for which the activation was 0.58%.

Regarding `CC(=O)c1ccc(S(=O)(=O)NCC2CCN(C(=O)C(=O)c3cccs3)CC2)cc1`, the activation is -0.16%.

`CN(c1ccccc1)S(=O)(=O)c1ccc(C(=O)NCCc2ccccc2)cc1`: the activation is 4.14%.

For the compound `COc1ccc(C(=O)Nc2ccc(-n3nncc3C(C)(C)C)cc2)cc1`, the activation is -2.44%.

For `CNc1cncc(-c2ccc(NS(C)(=O)=O)cc2)n1`, the activation was 20.8% (active).

On to `CN1CCN(CCNC(=O)Nc2ccccc2[N+](=O)[O-])CC1`, for which the activation was 0.56%.

With `N#Cc1ccccc1OC[C@@H](O)CN1CCC(C(O)(c2ccccc2)c2ccccc2)CC1`, the activation is -4.54%.

For `CC(C)CC1NC(=O)c2cc(Cl)ccc2-n2c1nc1ccccc1c2=O` (stereo unspecified), the activation is -4.04%.

Turning to `NC(=O)c1ncn([C@@H]2O[C@H](C(=O)O)[C@@H](O)[C@H]2O)n1`, the activation is 1.3%.

In the case of `O=C(N/N=C/c1ccsc1)c1cc(O)cc(O)c1`, the activation is 2.1%.

With `O=C(NC1CCC1)c1ccc(C#Cc2cccc(F)c2)c[n+]1[O-]`, the activation is 4.83%.

As for `O=C(CNC(=O)c1ccccc1)OC(C(=O)Nc1cc([N+](=O)[O-])ccc1F)c1ccccc1` (stereo unspecified), the activation is 6.44%.

Take `O=C(Nc1cccc(F)c1)NC1CCCc2ccccc21` (stereo unspecified): the activation was -1.37%.

For `CC1CCCCC1NC(=O)Cn1c(=O)cnc2ccccc21` (stereo unspecified), the activation is -0.26%.

Consider `C[C@H]1CN([C@@H](C)CO)C(=O)CCCn2nncc2CO[C@@H]1CN(C)C(=O)Nc1ccc(N2CCN(C)CC2)cc1`, for which the activation was -1.55%.

In the case of `Cc1cc(NC(=O)C(C)N2C(=O)c3ccccc3S2(=O)=O)no1` (stereo unspecified), the activation is -0.78%.

Take `O=C(CSC1CC(=O)N(CCc2ccccc2)C1=O)Nc1ccc(Cl)cc1` (stereo unspecified): the activation was 3.22%.

Take `CCCNC(=O)Nc1ccc2c(c1)C(=O)N(C)[C@H]1CC[C@H](CC(=O)NCC3CCCCC3)O[C@@H]1CO2`: the activation is 2.46%.

As to `COc1ccc([C@H]2OC(=O)C[C@H]2C(=O)N2CCN(c3ccccc3F)CC2)cc1OC`, the activation was 0.07%.

For the compound `C=CCN1C(=O)[C@@H](CC(=O)NCCCCc2ccccc2)[C@]2(C(=O)OCC)CCCCC/C=C/12`, the activation was 2.01%.

As to `O=C(NCc1ccccc1)[C@H]1CCCN1C(=O)[C@H]1CCCN1C(=O)c1cc(F)cc(F)c1`, the activation is -0.18%.

For `O=C(Nc1ccn(Cc2ccccc2F)n1)c1ccc(COc2ccc(Cl)cc2Cl)o1`, the activation is -5.91%.

In the case of `Cc1ccc(/C=N/NC(=O)c2sccc2OCc2ccc(F)cc2)cc1`, the activation was 3.63%.

In the case of `COc1ccc(C(=O)COC(=O)C(O)c2ccccc2)c(OC)c1` (stereo unspecified), the activation was 10.7% (active).

As for `O=C(Nc1ccccc1)O/N=C1/CCCc2occc21`, the activation is 1.6%.

Regarding `CC1(C)OC(=O)C2=C(CC(CCc3ccccc3)OC2c2ccc(Cl)cc2)O1` (stereo unspecified), the activation was 3.41%.

On to `CCOc1ccc(NC(=O)C2CCCN(C(=O)Nc3ccccc3)C2)cc1` (stereo unspecified), for which the activation was 1.89%.

Regarding `O=C(CNS(=O)(=O)c1ccccc1F)N1CCN(c2ccccn2)CC1`, the activation was 0.61%.

`CCSc1nnc(NC(=O)c2ccc(C)cc2)s1`: the activation is 14.4% (active).

Turning to `CC(C)(C)n1nc2c(c1NC(=O)c1ccc(S(=O)(=O)N3CCCC3)cc1)CS(=O)C2` (stereo unspecified), the activation was -0.9%.

`CN(CC(=O)Nc1ccc(Cl)cc1)CC(=O)Nc1cccc2ccccc12`: the activation was 0.52%.

Consider `COC(=O)Cc1nnn2c1[C@H](C)[C@@H](OC)c1cc(Br)ccc1-2`, for which the activation was 3.49%.

Take `COC(=O)CCC(=O)N1CCCC(CO)(Cc2ccccc2)C1` (stereo unspecified): the activation is 11.1% (active).

For the compound `COC(=O)c1ccccc1Oc1c(F)c(F)nc(N2CCOCC2)c1F`, the activation was -0.09%.

Regarding `CCc1nonc1NC(=O)c1oc2ccc(Cl)cc2c1C`, the activation was 3.2%.

On to `O=C(NC(=S)Nc1cccc2c(O)cccc12)c1cccc(Br)c1`, for which the activation was 0.96%.

Regarding `FC(F)(F)c1cccc(-c2nc3ccccc3n2C(c2ccccc2)c2nc3ccccc3[nH]2)c1` (stereo unspecified), the activation is 10.7% (active).

On to `O=C(NCc1cccnc1)c1nc(-c2cccs2)no1`, for which the activation was 4.85%.

For `COc1ccc(C(=O)NC2CC(C)(C)Cc3c2cnn3-c2ccccc2)c(OC)c1` (stereo unspecified), the activation was -4.18%.

In the case of `COC(=O)[C@]12C[C@H](CC(=O)NCc3ccc(C)o3)C(=O)N(CCC3=CCCCC3)C1=C[C@H](C(C)(C)C)O[C@@H]2C`, the activation was 1.5%.

Take `O=C(NCCc1ccco1)c1ccc(OCc2cn3ccccc3n2)cc1`: the activation was 5.95%.

For `COc1ccccc1CCNC(=O)C1CCN(c2nc(C)cc(C)n2)CC1`, the activation was -1.32%.

On to `N#Cc1c(NC(=O)C2CCCO2)sc2c1CCCCC2` (stereo unspecified), for which the activation was 15.3% (active).

On to `CCc1ccc2oc(-c3ccc(N)cc3)nc2c1`, for which the activation was 15.5% (active).

As to `CC(C)CNS(=O)(=O)CC1NCCc2ccccc21` (stereo unspecified), the activation is -0.34%.

With `COC(=O)C12C=C3CC(c4ccccc4)=C3C(=O)N1Cc1[nH]c3ccccc3c1C2` (stereo unspecified), the activation is -0.17%.

Turning to `O=C(Nc1ccc2c(c1)OCO2)C1CC(c2c(F)cccc2Cl)=NO1` (stereo unspecified), the activation is 7.76%.

Turning to `CN1C(=O)c2cc(NS(C)(=O)=O)ccc2OC[C@@H]2O[C@@H](CC(=O)NCc3ccc(-c4ccccc4)cc3)CC[C@H]21`, the activation was -3.14%.

As for `O=C(CSc1nc2ccccc2nc1N1CCCCC1)N1CCN(S(=O)(=O)c2cccc([N+](=O)[O-])c2)CC1`, the activation is 0.48%.

As to `COc1ccc(CCNC(=O)CSc2nc3c([nH]2)c(=O)n(C)c(=O)n3C)cc1`, the activation is 0.07%.

With `CCN(C(=O)CSc1ncnc2c1cnn2-c1ccccc1)C1CCS(=O)(=O)C1` (stereo unspecified), the activation was 1.12%.
